FMDV inh = High Throughput Screening for Foot and Mouth Disease Virus Antivirals. FMDV antiviral cell-based qHTS. Potency, µM (series often up to 57.9 µM), actives largely listed as inhibitors. hit rate 1.2% among 410,000; calls by dose curve; tested in HEK293T cells; also: read-out not given here; nearly all actives have a fitted effect of over 45% in size
HCV inh = qHTS Assay for Inhibitors of Hepatitis C Virus (HCV). hit rate 3.4% among 340,000. Huh7.5.1 HCVcc-Cre infection, luciferase reporter, 44 h. Potency, µM (doses to about 41.8 µM), most hits filed as inhibitors; active = well fitted inhibition curve with a large enough effect; inconclusive = small, poorly fitted or top-dose-only effect, or another doubt; inactive = no such curve, though single readings can be large or run the other way
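Reporter virus HCVcc-Cre (~0.5 moi) infects cells exposed to compound; seeding density 1,000 cells/well with 4 h settling beforehand. Luminescence, 15 sec read, taken 44 h post-infection following a 15 min RT substrate incubation.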
HCMV antiviral = qHTS Assay for inhibitors of the human cytomegalovirus (HCMV); activity change, negative = inhibition, % at 57.5 µM; AID 1259415, 2018; HFF cells, HCMV-luciferase reporter, 72 h; hits give low values; hit rate 4.5% among 410,000; in the data active = activity change below about -60%; inconclusive = no clear call, values can overlap the other calls; inactive = above about -39%
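Two-dose cell screen: HFF monolayers treated with compounds and infected with luciferase-expressing HCMV at 1 PFU/cell, 72 h at 37C, then lysed for luciferase measurement.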
Lassa entry inh = qHTS for Inhibitors of binding or entry into cells for Lassa Virus; Lassa virus pseudotype entry inhibition, cell reporter; Potency, µM (top dose mostly 37.9 µM), most hits filed as inhibitors; hit rate 1.2% among 300,000; AID 540256, 2011; calls by dose curve; tested in HEK293 cells; also: nearly all actives have a fitted effect of over 50% in size
Marburg entry inh = qHTS for inhibitors of binding or entry into cells for Marburg Virus; Marburg virus pseudotyped entry inhibition, cell reporter; Potency, µM (highest dose often 37.8 µM), actives largely listed as inhibitors; hit rate 1.8% among 300,000; AID 540276, 2011; calls by dose curve; tested in HEK293 cells
SARS PLpro yeast = qHTS of Yeast-based Assay for SARS-CoV PLP; S. cerevisiae expressing SARS-CoV PLpro, growth rescue; Potency, µM (top dose mostly 32.9 µM), actives largely listed as activators; hit rate 0.19% among 330,000; calls by dose curve; also: nearly all actives have a fitted effect of over 55% in size
Hits are given with their value; [ ] = another dose, or the depositor's remark. An excerpt weighted towards active compounds, which were near 8% of everything screened.

Screening CO[C@H]1[C@H](NC(=O)c2ccco2)c2ccccc2C12CCN(Cc1cnc(N(C)C)s1)CC2 returned FMDV inh inactive.
COc1ccc(OC)c2sc(NC(=O)C(C)C)nc12 was read as FMDV inh inactive, HCV inh 7.9µM, HCMV antiviral inactive and SARS PLpro yeast inactive.
`CCCCC(CC)CNC(=O)c1cc2ccccc2c(=O)o1` (stereo unspecified) gave FMDV inh inactive, HCV inh inactive, HCMV antiviral inactive, Lassa entry inh inactive, Marburg entry inh inactive and SARS PLpro yeast inactive.
For S=C(NCCc1ccccc1)NCCc1ccccc1 the results were FMDV inh inactive, HCV inh inactive, HCMV antiviral inactive, Lassa entry inh inactive, Marburg entry inh inconclusive and SARS PLpro yeast inactive.
Screening NS(=O)(=O)c1ccc(CCNC(=O)c2cc([N+](=O)[O-])ccc2N2CCOCC2)cc1 returned FMDV inh inactive, HCV inh inactive, HCMV antiviral inactive and SARS PLpro yeast inactive[6.58 µM].
For Cc1ccc(C(=O)Nc2cccc(S(=O)(=O)N3CCCCC3)c2)cc1[N+](=O)[O-] the results were FMDV inh inconclusive, HCV inh 7.1µM, HCMV antiviral inactive and SARS PLpro yeast inactive.
Screening CCS(=O)(=O)N1CCN(c2cc3c(cc2[N+](=O)[O-])n(C)c(=O)n3C)CC1 returned FMDV inh inconclusive, HCV inh inactive, HCMV antiviral inactive, Lassa entry inh inactive, Marburg entry inh inactive and SARS PLpro yeast inactive.
For O=[N+]([O-])c1ccc(Sc2cccc3cccnc23)c([N+](=O)[O-])c1 the results were FMDV inh inconclusive, HCV inh inactive, HCMV antiviral -106 and SARS PLpro yeast inactive.
Screening O=[N+]([O-])c1ccc(S(=O)(=O)N2CCN(Cc3c[nH]c4ccccc34)CC2)cc1 returned FMDV inh inactive, HCV inh 22µM, HCMV antiviral inactive, Lassa entry inh inactive, Marburg entry inh inactive and SARS PLpro yeast inactive.
Screening CCCNC(=O)c1cc2c(c(-c3cccc(-c4ccc(F)cc4)c3)n1)[C@@H](CCO)N(S(=O)C(C)(C)C)C2 (stereo partly specified) returned FMDV inh inconclusive and HCMV antiviral -96.
`Cc1c(C(=O)Nc2cccc(Cl)c2)oc2ccc(S(=O)(=O)N(C)C3CCCCC3)cc12` gave FMDV inh inactive, HCMV antiviral inconclusive and Lassa entry inh inactive.
`COc1ccc(CN2CCCC(n3cc(C(=O)N4CCCCC4)nn3)C2)c(OC)c1C` (stereo unspecified) gave FMDV inh inactive.
`O=C(NCc1ccncc1)C(=O)NC1CC1` gave FMDV inh inactive, HCV inh inactive, HCMV antiviral inactive, Lassa entry inh inactive, Marburg entry inh inactive and SARS PLpro yeast inactive.
Cc1ccc(OCCN(C)C(=O)C2CCC(=O)N(CCCN3CCCC3=O)C2)cc1 (stereo unspecified) was read as FMDV inh inactive, HCV inh inactive, HCMV antiviral inactive, Lassa entry inh inactive, Marburg entry inh inactive and SARS PLpro yeast inactive.
`CN1CCN(c2nc(-c3cccs3)cc(C(F)(F)F)n2)CC1` gave FMDV inh inactive, HCV inh 2.82µM, HCMV antiviral inactive, Lassa entry inh inactive, Marburg entry inh inconclusive and SARS PLpro yeast inactive.
`CCN(CC(=O)Nc1ccc2c(c1)OCO2)Cc1nc2ccccc2c(=O)[nH]1` gave FMDV inh inactive, HCV inh inactive, HCMV antiviral -100, Lassa entry inh inactive, Marburg entry inh inactive and SARS PLpro yeast inactive.
For Cc1ccccc1OCCCn1c(CCNC(=O)C2CCCCC2)nc2ccccc21 the results were FMDV inh inactive, HCMV antiviral inactive, Lassa entry inh inactive and Marburg entry inh inconclusive.
CSc1ncccc1C(=O)NCC1Cc2cc(-c3cnccn3)cc(Cl)c2O1 (stereo unspecified) was read as FMDV inh inactive.
For C=CCSc1nnc2c(n1)[nH]c1c(C)cccc12 the results were HCV inh 7.9µM, HCMV antiviral inactive, Lassa entry inh inactive, Marburg entry inh inconclusive and SARS PLpro yeast inactive.

High-throughput results: PubChem, National Center for Advancing Translational Sciences (NCATS)
